These results are taken from ChEMBL document CHEMBL4513216, “Probing the Open Global Health Chemical Diversity Library for Multistage-Active Starting Points for Next-Generation Antimalarials” (ACS Infect Dis, 2020).

Molecules are shown by their SMILES. Out of some 69,000 compounds screened, about 8,600 (12%) showed an effect of 50% or more. This excerpt belongs to a sample that is enriched for strong results.

In the experiment the test system is Plasmodium berghei. Briefly: Screen against P. berghei liver stage (PbLuc), transformed with Luciferase, at 10uM. The format is functional, HepG2. Particulars: tested at 10 uM.
Regarding `CC(c1ccco1)N(C(=O)Cn1nc2n(c1=O)CCCCC2)C1CC1` (stereo not given), the INHIBITION was found to be 5.94%.
As for `CCOc1ccnc(N2CCN(Cc3ncccc3C)CC2)n1`, the INHIBITION amounted to 27.9%.
Take `CCC1C=CCN1C(=O)c1cc(COc2ccccc2OC)[nH]n1` (stereo not given): the INHIBITION turned out to be -2.39%.
The figure for `Cc1nc(N)c2ccc(C3CCCCN3)nc2n1` (stereo not given) is 29.35%; for `CCC(CNC(=O)Cc1c(C)noc1C)N1CCCC1` (stereo not given) it is 57.3%.
Consider `CNCCNc1nccc(-c2cn(C)nc2C)n1`, for which the INHIBITION is recorded as 19.4%.
Regarding `Cc1occc1C(=O)N1CC[C@H]2C[C@@H](c3nnc(C4CC4)o3)O[C@@H]2C1`, the INHIBITION amounted to 68.4%.
Regarding `COCCNC(=O)C[C@@H]1COC[C@H]2CN(Cc3cccnc3)C[C@@H]12`, the INHIBITION is 40.5%.
Consider `CC(C)N(C(=O)Cn1nnnc1CCc1ccccc1)C(C)C`, for which the INHIBITION is 37.7%.
The figure for `Cc1ccc(C(=O)N2CCC3(CCN(C(=O)c4cccnc4)C3)CC2)o1` is 34.7%; for `CCC(O)CN1CCN(C(=O)CCSC)CC1` (stereo not given) it is 68.2%.
The result for `CSCC(=O)N1CCc2nc(C)nc(NCc3ccccc3)c2CC1` reads 37.3%; that for `Nc1c(N2CCCC2)ncnc1N1CCOCC1`, 7.53%.
The figure for `Cc1cnc(CCNC(=O)NCCc2ccc(O)cc2)s1` is 42.8%; for `Cc1ccccc1OCCN1CCn2c(C)nnc2C1` it is 27.6%.
`COC(=O)c1ccc(N2CCN(C(=O)c3ccco3)C(C)C2)cc1` (stereo not given): the INHIBITION was -34%.
The result for `O=C1COC2(CCN(Cc3cccnc3)CC2)CN1` reads 18.2%; that for `COc1ccc2nnc(CCCC(=O)NCCc3ccncc3)n2n1`, 32.2%; that for `CC1(C)[C@@H]2CC=C(CN3CCCn4nc(C(=O)O)cc4C3)[C@H]1C2`, 65.6%.
The figure for `CCCc1ccc(CN2C[C@H]3C(=O)N(CC4CC4)C[C@@]3(C(=O)O)C2)o1` is 6.28%.
The result for `Cn1cc(CNC2CCOCC2)c(-c2cc3ccccc3o2)n1` reads 39.6%; that for `O=c1[nH]nc2c(N3CCOCC3)nccn12`, 56.5%; that for `COCCN1C(=O)[C@@H]2CC[C@H]1CN(c1nccc(C3CCCC3)n1)C2`, -47.9%.
Regarding `Cn1nc(C(=O)NCc2ccccc2C(F)(F)F)c2c1CCS(=O)(=O)C2`, the INHIBITION is 45.8%.
For the compound `FC(F)(F)c1ccnc(N2CCCC(N3CCOCC3)C2)c1` (stereo not given), the INHIBITION worked out at 40.5%.
The figure for `O=C([C@@H]1COC[C@H]2CN(CC3CC3)C[C@H]21)N1CCC(F)CC1` is 12.7%; for `CN(C)CCN1CCOCC2(CCCN(C(=O)c3ccoc3)C2)C1` (stereo not given) it is 30.3%.
The figure for `Cc1ccc(C(=O)N2C[C@@H]3CCCO[C@@H]3[C@H](N(C)Cc3ccco3)C2)o1` is -7.59%; for `COCCC1(C(=O)O)CCN(c2cc(C)c3ccccc3n2)CC1` it is 62.8%.
Consider `O=C(c1ccco1)N1CCN2C[C@H](Oc3cncnc3)C[C@H]2C1`, for which the INHIBITION stood at -5.63%.
As for `O=C1NCC2(CCCN(C(=O)c3c[nH]nc3C3CCCCC3)C2)O1` (stereo not given), the INHIBITION was determined as 31.8%.
Consider `COc1ccc(F)cc1C(=O)N(C)Cc1cc(C)on1`, for which the INHIBITION is 35.7%.
The figure for `CCC[C@H]1CN(c2nc(CO)cs2)C[C@@H]1NC(=O)C1(COC)CC1` is 69.7%.
The figure for `Cc1cc(CN2CCN(CC(O)c3ccc4c(c3)OCO4)CC2)no1` (stereo not given) is -1.14%; for `COCc1nc(N2CCC(CCO)CC2)c2cnn(C)c2n1` it is 14.3%; for `Cc1noc(C2CCCN(C(=O)c3cncc(Br)c3)C2)n1` (stereo not given) it is -27.8%.
`CC(=O)N1CCC2(CC1)c1ncc(-c3ccc(F)cc3)n1CCN2C`: the INHIBITION is reported as 39.4%.
The result for `Cc1ccc(NC2CCN(C(=O)COCC3CC3)CC2)nn1` reads 56.6%.
The result for `CCc1nnsc1C(=O)N(C)Cc1nnc2n1CCC2` reads 22.9%; that for `COCCN1CCO[C@H]2CN(C(=O)c3ccncc3F)C[C@H]21`, -52.3%; that for `CNc1cc(-c2cccc(CN)c2)c2cc[nH]c2n1`, 5.91%.
The result for `CCOCc1nc2c(c(N3CCCn4nc(C)cc4C3)n1)CCNCC2` reads 34.9%; that for `O=C(CCn1cncn1)NCC1CCCC1`, 63.8%; that for `CCNc1cc2c(nn1)CCN(C(=O)c1ccc(CNC(C)=O)o1)C2`, -21.7%.
Regarding `O=C(Cc1cccnc1)N1CCC2(CCN(C3CCOC3)CC2)C1` (stereo not given), the INHIBITION worked out at -1.83%.
The figure for `CN(Cc1ccccn1)C(=O)c1nc(S(C)(=O)=O)n2ccccc12` is 36.85%; for `Cn1cc(CN2CCc3c(cnc(-c4ccccc4)c3C(=O)O)C2)cn1` it is 23.3%.
The result for `Cc1nnc(Nc2cccc(C3CCN(CCO)CC3)n2)s1` reads 13.6%; that for `COC(=O)[C@H](C)NC(=O)Cn1ccc2ccc(F)cc21`, 50.8%; that for `CN(C)S(=O)(=O)N1C[C@@H](Oc2ccccn2)[C@H]2OCCC[C@H]21`, -4.74%.
With `CC1CCc2nn(CCNC(=O)C3CCCC3)c(=O)cc2C1` (stereo not given), the INHIBITION was -28.1%.
Regarding `CCCN1C[C@@H]2CC[C@H]1CN(C(=O)c1ccc(N(C)CCO)cc1)C2`, the INHIBITION is reported as 43.9%.
With `COc1ccc(C(=O)NCc2ccc(C(=O)O)o2)cc1`, the INHIBITION was 10.6%.
On to `NC(=O)NC(=O)CN1CCN(CC2CC2)c2ccccc21`, for which the INHIBITION is recorded as 35.3%.
The result for `CC(=O)N[C@@H]1CN(c2nc(CO)cs2)C[C@H]1c1ccc(C)o1` reads 65.6%.
The figure for `CCN(CC)CCNC(=O)c1cc(C(C)C)nc(N2CCCC2)n1` is 15.8%; for `CCN1CC(COC(=O)c2ccc(Br)cc2F)CC1=O` (stereo not given) it is 0.0459%.
With `c1cnc(N2CCC3(CCN(CC4CC4)CC3)CC2)nc1`, the INHIBITION is listed as -5.69%.
The result for `COC1CN(CCO)S(=O)(=O)c2ccccc21` (stereo not given) reads 35.1%; that for `c1ccc(-c2nnc(C3CCCN(CC4CCCCC4)C3)o2)nc1` (stereo not given), 7.52%.
The result for `Cc1ccc(CN2C[C@H](NC(=O)c3nccn3C)[C@H]3OCCC[C@H]32)o1` reads 75.6%.
The result for `CC(C)c1nc(C2CCCN2C(=O)c2ccc3nncn3c2)no1` (stereo not given) reads 5.11%; that for `CC(C)c1cc(NC(=O)CN2CCNC(=O)C2)on1`, 20.6%; that for `O=C(NC1CC1)[C@@H]1C[C@@H]2CCN(Cc3ccccc3)C[C@@H]2O1`, 47.4%.
On to `Cc1cnc(C)c(N2CCN(CC3CCCO3)CC2)n1` (stereo not given), for which the INHIBITION is 4.93%.
